Test results taken from ChEMBL document CHEMBL1961873, “Compounds: GSK PKIS; Assays: Nanosyn kinase panel” (2012).

What was measured:
[1] = molecular target: Sphingosine kinase 1 (Homo sapiens) (UniProt Q9NYA1); conditions: at 1 µM;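 also: mean SPHK1 inhibition value reported from the GSK PKIS kinase panel screen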
[2] = molecular target: T1, Sphingosine kinase 2 (Homo sapiens) (UniProt Q9NRA0); conditions: at 0.1 µM
T1 sequence (whole entry): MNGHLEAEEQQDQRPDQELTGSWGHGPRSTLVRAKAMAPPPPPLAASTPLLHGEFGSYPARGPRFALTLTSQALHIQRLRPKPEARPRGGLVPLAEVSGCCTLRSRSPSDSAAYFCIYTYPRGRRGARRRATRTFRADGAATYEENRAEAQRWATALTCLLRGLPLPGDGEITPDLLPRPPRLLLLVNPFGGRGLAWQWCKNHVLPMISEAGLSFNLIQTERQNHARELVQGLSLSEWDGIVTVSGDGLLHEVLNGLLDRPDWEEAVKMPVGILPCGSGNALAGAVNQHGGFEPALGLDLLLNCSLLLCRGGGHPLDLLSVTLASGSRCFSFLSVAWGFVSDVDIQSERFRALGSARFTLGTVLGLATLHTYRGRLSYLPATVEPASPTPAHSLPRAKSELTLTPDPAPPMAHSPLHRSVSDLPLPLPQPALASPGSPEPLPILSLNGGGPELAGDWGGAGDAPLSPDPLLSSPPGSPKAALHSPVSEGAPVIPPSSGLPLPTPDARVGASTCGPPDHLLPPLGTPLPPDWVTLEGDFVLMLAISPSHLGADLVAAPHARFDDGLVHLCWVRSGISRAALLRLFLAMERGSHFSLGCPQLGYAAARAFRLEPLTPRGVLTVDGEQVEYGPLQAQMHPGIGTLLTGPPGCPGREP

[3] = molecular target: T1, Sphingosine kinase 2 (Homo sapiens); conditions: at 1 µM
[4] = molecular target: Casein kinase II subunit alpha (Homo sapiens) (UniProt P68400); conditions: at 0.1 µM
Casein kinase II subunit alpha (Homo sapiens), sequence (P68400 whole entry, looked up): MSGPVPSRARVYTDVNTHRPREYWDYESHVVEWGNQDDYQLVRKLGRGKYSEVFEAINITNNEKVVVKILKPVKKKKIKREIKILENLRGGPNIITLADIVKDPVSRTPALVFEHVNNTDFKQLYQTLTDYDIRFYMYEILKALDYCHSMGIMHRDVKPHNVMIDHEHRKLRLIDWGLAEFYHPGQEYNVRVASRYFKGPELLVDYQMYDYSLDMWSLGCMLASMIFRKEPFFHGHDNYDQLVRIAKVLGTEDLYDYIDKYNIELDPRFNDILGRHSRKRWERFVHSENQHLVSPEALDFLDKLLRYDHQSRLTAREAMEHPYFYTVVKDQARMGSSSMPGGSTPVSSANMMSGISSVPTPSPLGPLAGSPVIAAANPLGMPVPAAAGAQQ

[5] = molecular target: Casein kinase II subunit alpha (Homo sapiens) (UniProt P68400); conditions: at 1 µM
[6] = molecular target: T2, Inhibitor of nuclear factor kappa-B kinase subunit alpha (Homo sapiens) (UniProt O15111); conditions: at 0.1 µM
T2 sequence (whole entry): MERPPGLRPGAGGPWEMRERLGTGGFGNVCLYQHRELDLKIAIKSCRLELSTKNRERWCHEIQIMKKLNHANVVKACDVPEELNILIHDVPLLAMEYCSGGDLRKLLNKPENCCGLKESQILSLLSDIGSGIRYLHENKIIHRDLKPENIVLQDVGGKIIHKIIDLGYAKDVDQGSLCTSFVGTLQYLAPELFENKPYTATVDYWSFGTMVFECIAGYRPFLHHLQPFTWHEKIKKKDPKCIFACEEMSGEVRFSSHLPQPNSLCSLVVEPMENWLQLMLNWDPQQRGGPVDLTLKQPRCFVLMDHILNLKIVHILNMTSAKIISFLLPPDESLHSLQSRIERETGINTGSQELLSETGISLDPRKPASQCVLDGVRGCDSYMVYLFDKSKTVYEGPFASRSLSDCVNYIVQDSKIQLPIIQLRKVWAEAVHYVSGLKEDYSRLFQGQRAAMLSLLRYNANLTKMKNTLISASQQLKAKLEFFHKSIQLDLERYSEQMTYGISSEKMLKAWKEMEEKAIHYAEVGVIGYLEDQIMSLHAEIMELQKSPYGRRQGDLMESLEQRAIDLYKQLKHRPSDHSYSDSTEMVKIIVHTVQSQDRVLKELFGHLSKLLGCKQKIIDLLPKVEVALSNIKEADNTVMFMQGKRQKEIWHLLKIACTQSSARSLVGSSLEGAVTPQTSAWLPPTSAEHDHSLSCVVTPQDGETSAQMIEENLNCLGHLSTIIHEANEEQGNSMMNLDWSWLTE

[7] = molecular target: T2, Inhibitor of nuclear factor kappa-B kinase subunit alpha (Homo sapiens); conditions: at 1 µM
[8] = molecular target: T3, Inhibitor of nuclear factor kappa-B kinase subunit beta (Homo sapiens) (UniProt O14920); conditions: at 0.1 µM
T3 sequence (whole entry): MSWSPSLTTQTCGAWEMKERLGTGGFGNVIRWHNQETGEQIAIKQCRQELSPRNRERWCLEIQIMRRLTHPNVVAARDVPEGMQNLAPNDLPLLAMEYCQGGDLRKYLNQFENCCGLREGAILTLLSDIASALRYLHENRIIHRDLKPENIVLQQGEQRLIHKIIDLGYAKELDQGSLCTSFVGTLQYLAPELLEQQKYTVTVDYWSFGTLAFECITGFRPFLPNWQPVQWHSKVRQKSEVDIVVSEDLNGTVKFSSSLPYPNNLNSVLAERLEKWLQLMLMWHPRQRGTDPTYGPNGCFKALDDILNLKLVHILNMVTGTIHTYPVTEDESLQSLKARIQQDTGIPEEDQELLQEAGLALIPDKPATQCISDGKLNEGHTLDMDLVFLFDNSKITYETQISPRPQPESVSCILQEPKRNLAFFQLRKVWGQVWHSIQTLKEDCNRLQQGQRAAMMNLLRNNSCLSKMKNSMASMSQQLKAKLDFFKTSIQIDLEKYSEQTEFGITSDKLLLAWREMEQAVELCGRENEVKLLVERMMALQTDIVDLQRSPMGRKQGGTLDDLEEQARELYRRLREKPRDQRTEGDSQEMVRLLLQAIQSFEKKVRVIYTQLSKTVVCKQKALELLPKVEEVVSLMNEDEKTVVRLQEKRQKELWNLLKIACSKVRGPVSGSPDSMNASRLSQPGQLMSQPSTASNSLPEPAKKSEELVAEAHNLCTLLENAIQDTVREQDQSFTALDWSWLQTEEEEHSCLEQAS

[9] = molecular target: T3, Inhibitor of nuclear factor kappa-B kinase subunit beta (Homo sapiens); conditions: at 1 µM
[10] = molecular target: T4, Inhibitor of nuclear factor kappa-B kinase subunit epsilon (Homo sapiens) (UniProt Q14164); conditions: at 0.1 µM
T4 sequence (whole entry): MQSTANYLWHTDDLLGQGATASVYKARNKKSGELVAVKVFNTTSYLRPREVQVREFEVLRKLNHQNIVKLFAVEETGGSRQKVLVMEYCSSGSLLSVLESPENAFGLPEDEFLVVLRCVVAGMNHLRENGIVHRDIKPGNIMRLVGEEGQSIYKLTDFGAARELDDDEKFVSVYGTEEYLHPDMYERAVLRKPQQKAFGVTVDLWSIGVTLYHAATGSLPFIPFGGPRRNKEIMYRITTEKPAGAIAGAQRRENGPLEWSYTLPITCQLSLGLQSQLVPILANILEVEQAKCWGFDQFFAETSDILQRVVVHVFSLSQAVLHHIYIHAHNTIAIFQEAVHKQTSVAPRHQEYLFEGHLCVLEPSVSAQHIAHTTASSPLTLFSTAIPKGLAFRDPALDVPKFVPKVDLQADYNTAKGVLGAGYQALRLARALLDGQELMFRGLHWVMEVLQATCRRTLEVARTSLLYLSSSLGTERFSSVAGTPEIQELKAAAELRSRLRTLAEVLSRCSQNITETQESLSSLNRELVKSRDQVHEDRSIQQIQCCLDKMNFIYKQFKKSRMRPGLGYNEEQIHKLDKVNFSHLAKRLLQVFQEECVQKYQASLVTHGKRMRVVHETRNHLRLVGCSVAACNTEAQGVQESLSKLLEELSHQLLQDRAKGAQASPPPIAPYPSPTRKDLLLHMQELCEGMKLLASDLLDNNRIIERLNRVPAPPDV

[11] = molecular target: T4, Inhibitor of nuclear factor kappa-B kinase subunit epsilon (Homo sapiens); conditions: at 1 µM
[12] = molecular target: T5, Serine/threonine-protein kinase Nek1 (Homo sapiens) (UniProt Q96PY6); conditions: at 0.1 µM
T5 sequence (whole entry): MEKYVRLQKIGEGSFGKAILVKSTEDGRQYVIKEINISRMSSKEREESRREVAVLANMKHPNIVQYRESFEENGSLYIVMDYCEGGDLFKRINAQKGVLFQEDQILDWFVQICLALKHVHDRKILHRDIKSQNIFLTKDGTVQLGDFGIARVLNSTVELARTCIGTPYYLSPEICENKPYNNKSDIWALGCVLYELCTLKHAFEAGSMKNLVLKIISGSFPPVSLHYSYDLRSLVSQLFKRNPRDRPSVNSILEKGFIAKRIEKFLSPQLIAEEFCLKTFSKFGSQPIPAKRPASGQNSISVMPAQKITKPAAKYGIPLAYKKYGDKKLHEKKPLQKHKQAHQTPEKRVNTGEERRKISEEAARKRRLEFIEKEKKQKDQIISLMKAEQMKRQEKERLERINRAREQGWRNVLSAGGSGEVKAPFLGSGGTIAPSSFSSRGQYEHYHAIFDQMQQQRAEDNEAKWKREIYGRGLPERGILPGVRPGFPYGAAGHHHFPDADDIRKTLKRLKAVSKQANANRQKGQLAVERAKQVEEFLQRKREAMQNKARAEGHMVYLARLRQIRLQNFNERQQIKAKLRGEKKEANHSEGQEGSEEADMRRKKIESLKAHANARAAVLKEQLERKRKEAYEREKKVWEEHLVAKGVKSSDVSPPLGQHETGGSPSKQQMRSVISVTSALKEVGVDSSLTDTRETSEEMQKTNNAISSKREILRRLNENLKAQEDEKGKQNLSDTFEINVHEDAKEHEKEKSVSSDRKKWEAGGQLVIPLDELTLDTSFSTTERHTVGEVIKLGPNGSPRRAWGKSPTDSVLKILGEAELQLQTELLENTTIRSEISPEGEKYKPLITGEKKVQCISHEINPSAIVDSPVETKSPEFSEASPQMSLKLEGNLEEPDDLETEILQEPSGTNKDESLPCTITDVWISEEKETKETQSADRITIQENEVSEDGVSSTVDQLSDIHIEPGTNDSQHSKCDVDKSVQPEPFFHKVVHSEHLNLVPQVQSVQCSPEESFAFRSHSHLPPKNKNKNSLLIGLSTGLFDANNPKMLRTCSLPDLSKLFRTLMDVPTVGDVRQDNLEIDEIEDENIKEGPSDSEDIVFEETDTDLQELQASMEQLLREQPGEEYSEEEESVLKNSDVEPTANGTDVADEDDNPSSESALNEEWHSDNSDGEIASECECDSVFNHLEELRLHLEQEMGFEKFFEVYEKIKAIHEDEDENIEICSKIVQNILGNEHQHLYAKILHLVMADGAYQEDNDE

[13] = molecular target: T5, Serine/threonine-protein kinase Nek1 (Homo sapiens); conditions: at 1 µM
[14] = molecular target: T6, Serine/threonine-protein kinase Nek2 (Homo sapiens) (UniProt P51955); conditions: at 0.1 µM
T6 sequence (whole entry): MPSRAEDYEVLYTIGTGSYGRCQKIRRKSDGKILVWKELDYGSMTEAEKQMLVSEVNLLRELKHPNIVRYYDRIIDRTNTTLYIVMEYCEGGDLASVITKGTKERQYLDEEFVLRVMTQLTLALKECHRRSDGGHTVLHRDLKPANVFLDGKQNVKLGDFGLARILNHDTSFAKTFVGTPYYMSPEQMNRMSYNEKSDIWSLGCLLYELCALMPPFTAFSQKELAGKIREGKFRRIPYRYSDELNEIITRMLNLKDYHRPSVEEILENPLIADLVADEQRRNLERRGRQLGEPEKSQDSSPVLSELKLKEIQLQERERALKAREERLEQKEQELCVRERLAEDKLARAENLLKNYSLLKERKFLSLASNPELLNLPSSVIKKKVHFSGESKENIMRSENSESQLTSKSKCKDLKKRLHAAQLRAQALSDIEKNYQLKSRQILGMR

[15] = molecular target: T6, Serine/threonine-protein kinase Nek2 (Homo sapiens); conditions: at 1 µM
[16] = molecular target: Serine/threonine-protein kinase Nek6 (Homo sapiens) (UniProt Q9HC98); conditions: at 0.1 µM
Serine/threonine-protein kinase Nek6 (Homo sapiens), sequence (Q9HC98 whole entry): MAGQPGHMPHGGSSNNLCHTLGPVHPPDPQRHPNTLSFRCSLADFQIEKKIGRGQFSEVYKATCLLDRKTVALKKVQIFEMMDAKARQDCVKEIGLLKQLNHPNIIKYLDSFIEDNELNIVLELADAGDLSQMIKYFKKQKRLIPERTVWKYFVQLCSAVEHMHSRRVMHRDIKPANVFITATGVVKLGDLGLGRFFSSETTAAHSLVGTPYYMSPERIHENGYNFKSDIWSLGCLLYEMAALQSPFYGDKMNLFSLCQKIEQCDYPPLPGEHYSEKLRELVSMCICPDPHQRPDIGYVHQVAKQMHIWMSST

[17] = molecular target: Serine/threonine-protein kinase Nek6 (Homo sapiens) (UniProt Q9HC98); conditions: at 1 µM
[18] = molecular target: Serine/threonine-protein kinase Nek7 (Homo sapiens) (UniProt Q8TDX7); conditions: at 0.1 µM
Serine/threonine-protein kinase Nek7 (Homo sapiens), sequence (Q8TDX7 whole entry, looked up): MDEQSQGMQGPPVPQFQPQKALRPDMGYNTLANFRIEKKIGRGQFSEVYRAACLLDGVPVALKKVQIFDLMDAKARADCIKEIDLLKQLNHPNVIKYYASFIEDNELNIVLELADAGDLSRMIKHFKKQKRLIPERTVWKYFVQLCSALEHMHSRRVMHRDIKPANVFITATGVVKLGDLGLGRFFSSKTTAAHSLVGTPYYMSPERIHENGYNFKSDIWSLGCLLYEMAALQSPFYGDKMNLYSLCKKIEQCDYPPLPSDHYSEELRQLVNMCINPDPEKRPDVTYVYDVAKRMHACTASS

[19] = molecular target: Serine/threonine-protein kinase Nek7 (Homo sapiens) (UniProt Q8TDX7); conditions: at 1 µM
[20] = molecular target: T7, Serine/threonine-protein kinase Nek9 (Homo sapiens) (UniProt Q8TD19); conditions: at 0.1 µM;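 also: reported value is the mean percent inhibition of NEK9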
T7 sequence (whole entry): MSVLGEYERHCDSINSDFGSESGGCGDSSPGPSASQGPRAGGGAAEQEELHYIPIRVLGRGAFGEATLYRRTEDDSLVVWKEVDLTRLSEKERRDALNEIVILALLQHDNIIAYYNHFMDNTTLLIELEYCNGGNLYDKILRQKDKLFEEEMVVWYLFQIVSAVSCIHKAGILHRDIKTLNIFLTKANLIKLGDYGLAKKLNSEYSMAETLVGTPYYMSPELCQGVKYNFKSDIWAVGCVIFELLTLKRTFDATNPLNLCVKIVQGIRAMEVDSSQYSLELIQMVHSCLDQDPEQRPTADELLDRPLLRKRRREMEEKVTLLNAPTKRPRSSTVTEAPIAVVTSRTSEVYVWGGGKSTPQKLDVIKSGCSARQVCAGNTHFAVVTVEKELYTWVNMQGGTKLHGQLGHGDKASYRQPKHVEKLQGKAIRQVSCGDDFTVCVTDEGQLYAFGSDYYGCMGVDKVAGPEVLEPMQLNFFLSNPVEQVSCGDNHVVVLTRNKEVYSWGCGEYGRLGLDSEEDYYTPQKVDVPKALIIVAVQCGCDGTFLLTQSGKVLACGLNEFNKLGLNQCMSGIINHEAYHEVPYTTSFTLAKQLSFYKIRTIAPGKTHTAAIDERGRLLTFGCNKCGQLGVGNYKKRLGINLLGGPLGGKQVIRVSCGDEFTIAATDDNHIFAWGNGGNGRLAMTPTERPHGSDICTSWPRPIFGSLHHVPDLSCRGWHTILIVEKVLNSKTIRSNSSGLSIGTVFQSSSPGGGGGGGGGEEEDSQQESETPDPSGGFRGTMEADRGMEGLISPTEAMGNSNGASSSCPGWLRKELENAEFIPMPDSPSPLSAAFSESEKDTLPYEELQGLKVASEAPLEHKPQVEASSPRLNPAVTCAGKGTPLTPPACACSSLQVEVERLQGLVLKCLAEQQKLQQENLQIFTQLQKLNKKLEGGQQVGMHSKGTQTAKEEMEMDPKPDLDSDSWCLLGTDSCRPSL

Sphingosine kinase 1 (Homo sapiens), sequence (Q9NYA1 whole entry): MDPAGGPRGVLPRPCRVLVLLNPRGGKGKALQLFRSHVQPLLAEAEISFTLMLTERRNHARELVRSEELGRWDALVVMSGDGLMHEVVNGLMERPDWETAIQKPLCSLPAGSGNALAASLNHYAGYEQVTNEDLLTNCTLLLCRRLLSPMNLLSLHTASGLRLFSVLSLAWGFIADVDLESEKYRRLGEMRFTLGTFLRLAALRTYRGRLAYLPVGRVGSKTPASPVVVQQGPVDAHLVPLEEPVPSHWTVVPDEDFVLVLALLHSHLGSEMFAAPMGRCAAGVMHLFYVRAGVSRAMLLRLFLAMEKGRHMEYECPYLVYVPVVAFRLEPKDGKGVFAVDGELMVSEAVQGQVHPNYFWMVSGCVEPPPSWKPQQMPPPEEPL

Compound | inhibition [1] | inhibition [2] | inhibition [3] | inhibition [4] | inhibition [5] | inhibition [6] | inhibition [7] | inhibition [8] | inhibition [9] | inhibition [10] | inhibition [11] | inhibition [12] | inhibition [13] | inhibition [14] | inhibition [15] | inhibition [16] | inhibition [17] | inhibition [18] | inhibition [19] | inhibition [20]
Cc1cc(Cl)cc2c1NC(=O)C2=NNc1ccc(S(N)(=O)=O)cc1 | -2.79% | -0.11% | -2.78% | 3.02% | 8.79% | 1.51% | 10.1% | 8.97% | 7.33% | 6.15% | 6.95% | 1.58% | 2.35% | 2.49% | 2.54% | 0.31% | 1.33% | 1.91% | 1.96% | 3.08%
COC(=O)c1cncc(/C=C/c2c(C)cc(O)cc2C)c1 | -4% | -0.39% | -0.47% | 3.51% | 11.9% | 3.28% | 5.67% | 4.7% | 7.41% | 8.93% | 8.63% | 1.51% | 3.23% | 4.54% | 3.91% | 0.94% | 4.21% | 2.47% | 1.56% | 2.09%
